Many of the other results were omitted from the sample, so hits are more common in it than they were.
FBPA Giardia inh: inhibitors of Giardia lamblia fructose-1,6-bisphosphate aldolase; purified Giardia FBPA; Potency, µM (highest dose often 59.6 µM), for the others: at the top dose activity, negative = inhibition, most hits filed as inhibitors; AID 2451; hit rate 0.71% among 290,000; further: potency means the concentration at half of the fitted maximal effect; on the % scale 0 is the no-effect control and ±100 the full control effect; nearly all actives have a fitted effect of over 55% in size
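Giardia FBPA (40 nM reagent) was preincubated 10 min at RT with compound (up to 57.5 uM final), then substrate plus GAPDH/TPI/NAD/arsenate coupling system with diaphorase/resazurin was added; resorufin fluorescence (525/598 nm) was read after 20 min.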
CHX counter: counter-screen for Shiga toxin inhibitors: cycloheximide protein synthesis inhibition | cell reporter, cycloheximide protein synthesis inhibition counterscreen | max response, % | hit rate 12% among 300,000 | AID 2314; in the data active means max response mostly above about 13%, no sharp cut-off; inactive means mostly below about 14%; further: read at 38.3 µM for the half of the compounds with a filed dose; 0% is about no effect
Shiga inhibitor: blocks Shiga toxin action in Vero cells; Vero cells, Shiga toxin protein synthesis inhibition reporter; inhibition, % at 38.7 µM; hit rate 9.2% among 290,000; in the data active means inhibition mostly above about 28%, no sharp cut-off; inactive means mostly below about 43%; further: 0% is about no effect
Sm TGR inh: S. mansoni TGR enzyme inhibition; Q962Y6; purified TGR, DTNB reduction, TNB absorbance 405 nm; Potency, µM (series often up to 114 µM), for inactives: at the highest dose activity change, negative = inhibition, most hits filed as inhibitors; hit rate 3% among 360,000; AID 485364; further: potency means the concentration at half of the fitted maximal effect; on the % scale 0 is the no-effect control and ±100 the full control effect; nearly all actives have a fitted effect of over 60% in size
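TGR 20 nM + NADPH 100 uM (dispensed conc.), cpd preinc 15 min RT; start with NADPH (500 uM addition) then DTNB (15 mM addition). Kinetic TNB absorbance, 405 nm filter. Four-parameter Hill fit across titration.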
TbPYK inhibitor: T. brucei pyruvate kinase inhibition; hit rate 0.12% among 410,000; Potency, µM (titrated, usually from 76.8 µM), for inactives: top-dose activity, negative = inhibition, most hits filed as inhibitors; Q57TT1; TbPYK enzyme, Kinase-Glo Plus ATP luminescence, 45 min; further: potency means the concentration at half of the fitted maximal effect; on the % scale 0 is the no-effect control and ±100 the full control effect; nearly all actives have a fitted effect of over 50% in size
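Luminescent Kinase-Glo Plus end-point after 45 min room-temperature reaction of T. brucei pyruvate kinase started with 130 uM ADP (final). Buffer TEA 50 mM pH 7.2 with KCl, MgCl2, BSA, Tween-20; titration-based qHTS with fitted concentration-effect curves.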
LmPK inh: blocks Leishmania mexicana pyruvate kinase activity | Q27686 | purified LmPK, Kinase-Glo ATP luminescence, 1 h | Potency, µM (top dose mostly 57.5 µM), for inactives: at the highest dose activity change, negative = inhibition, actives largely listed as inhibitors | hit rate 0.37% among 290,000; further: potency means the concentration at half of the fitted maximal effect; on the % scale 0 is the no-effect control and ±100 the full control effect
Target sequence (Q27686 whole entry, looked up): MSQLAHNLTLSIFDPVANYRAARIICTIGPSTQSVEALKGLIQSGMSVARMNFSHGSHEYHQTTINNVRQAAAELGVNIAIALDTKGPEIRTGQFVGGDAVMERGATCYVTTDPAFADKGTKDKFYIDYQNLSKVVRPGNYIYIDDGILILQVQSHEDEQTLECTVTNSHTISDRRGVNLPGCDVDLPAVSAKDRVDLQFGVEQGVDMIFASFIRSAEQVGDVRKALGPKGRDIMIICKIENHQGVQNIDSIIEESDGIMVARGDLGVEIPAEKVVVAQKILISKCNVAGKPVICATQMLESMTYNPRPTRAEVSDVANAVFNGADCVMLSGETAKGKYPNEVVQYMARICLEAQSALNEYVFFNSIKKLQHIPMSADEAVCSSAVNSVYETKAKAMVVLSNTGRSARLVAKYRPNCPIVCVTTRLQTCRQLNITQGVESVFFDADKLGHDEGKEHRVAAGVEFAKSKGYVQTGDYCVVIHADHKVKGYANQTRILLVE
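qHTS format; LmPK 0.1 nM; substrates PEP 0.5 mM and ADP 0.1 mM. One-hour room-temperature incubation, then coupled luciferase luminescence; 0.5 nM enzyme wells mark activation.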
LmPK inh confirm: Inhibits Leishmania mexicana pyruvate kinase, confirmation; AID 2559; purified LmPK, Kinase-Glo ATP luminescence, 1 h; hit rate 40% among 150; Potency, µM (doses to about 57.5 µM), inactives show top-dose activity change, negative = inhibition, hits mostly inhibitors; shares compounds with LmPK inh;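 active means compounds giving a full or partial concentration-response curve, as inhibitors or activators; inconclusive means weak, top-dose-only or unclear curve responses; inactive means no response at any tested dose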
* = called active by the depositor; [ ] = remark or other dose. Unless noted, the call rests on the fitted dose curve; in most records, active means well fitted curve in the direction sought with a large enough effect; inconclusive means small, poorly fitted or top-dose-only effect, or another doubt; inactive means no such curve, though single readings can be large; an effect the other way counts as inactive or inconclusive.

Cc1cccc(NC(=O)CCc2ccc(N3C(N)=NC(N)=NC3(C)C)cc2)c1 was read as TbPYK inhibitor -4%.
For Cc1ccnc(NC(=O)c2cc3ccccc3oc2=O)c1 the results were FBPA Giardia inh 2%, CHX counter 27*, Shiga inhibitor 122*, Sm TGR inh 6%, TbPYK inhibitor -10%, LmPK inh 7.9µM* and LmPK inh confirm inconclusive.
Screening O=C(COc1ccc(Br)cc1)NNC(=O)Cc1ccc(S(=O)(=O)N2CCOCC2)s1 returned TbPYK inhibitor -5%.
Screening CC(C)(C)c1ccc(CN(Cc2ccco2)Cc2nnnn2C2CCCC2)cc1 returned FBPA Giardia inh -6%, CHX counter 1, Shiga inhibitor 68, Sm TGR inh -25%, TbPYK inhibitor 7%, LmPK inh -5% and LmPK inh confirm -3%.
Screening C/C(=N\OCc1ccc(C#N)cc1)c1cc2ccccc2o1 returned FBPA Giardia inh -7%, CHX counter -1, Shiga inhibitor 38, Sm TGR inh 31%, TbPYK inhibitor -6% and LmPK inh 4%.
Screening COc1cccc(NC(=O)CN(C)C(=O)c2cc(-c3ccco3)nc3ccccc23)c1 returned Sm TGR inh inconclusive and TbPYK inhibitor -17%.
Screening O=C(Nc1ccc(N2CCOCC2)cc1)c1cn2ccccc2n1 returned FBPA Giardia inh 9%, CHX counter 47*, Shiga inhibitor 56*, Sm TGR inh 0%, TbPYK inhibitor inconclusive, LmPK inh 2.8µM* and LmPK inh confirm 16µM*.
For O=C(/C=C/c1ccc2c(c1)OCO2)c1ccccn1 the results were FBPA Giardia inh inconclusive, CHX counter 72*, Shiga inhibitor 97*, Sm TGR inh -33%, TbPYK inhibitor inconclusive, LmPK inh 5µM* and LmPK inh confirm 21µM*.
Screening O=C1CCSc2ccc(S(=O)(=O)Nc3cccc(C(F)(F)F)c3)cc2N1 returned Sm TGR inh 4% and TbPYK inhibitor 6%.
For C/C=C/c1ccc(OCCN2C(=O)NC(C)(C)C2=O)c(OC)c1 the results were FBPA Giardia inh -28%, CHX counter 4, Shiga inhibitor 12, Sm TGR inh -23%, TbPYK inhibitor 2% and LmPK inh 6%.
O=C(Nc1ccc2c(c1)OCCO2)c1ccccn1 was read as FBPA Giardia inh -3%, CHX counter 12*, Shiga inhibitor 31, Sm TGR inh -7%, TbPYK inhibitor inconclusive, LmPK inh 5µM* and LmPK inh confirm 18µM*.
Screening Cc1ccccc1-c1nc(NCCN2CCOCC2)c2ccccc2n1 returned FBPA Giardia inh -6%.
COc1ccc(C2c3c(oc4ccc(F)cc4c3=O)C(=O)N2Cc2ccc3c(c2)OCO3)cc1 (stereo not drawn) was read as Sm TGR inh -1% and TbPYK inhibitor -2%.
Screening COc1ccc(C(=O)Nc2cccc(OC)c2)cc1 returned FBPA Giardia inh -16%, CHX counter 58*, Shiga inhibitor 91*, Sm TGR inh -28%[11.4 µM], TbPYK inhibitor inconclusive, LmPK inh inconclusive and LmPK inh confirm inconclusive.
`Nc1ccc2nc(-c3ccccc3)sc2c1` gave FBPA Giardia inh -11%, CHX counter 9, Shiga inhibitor 25, Sm TGR inh 4%, TbPYK inhibitor inconclusive, LmPK inh 8.9µM* and LmPK inh confirm 16µM*.
CN(C)Cc1ccccc1-c1nc(N(C)C)c2ccccc2n1 was read as FBPA Giardia inh 0%.
`Cc1ccc(C(=O)n2c(N)nc3ccccc32)cc1` gave FBPA Giardia inh 0%, CHX counter 4, Shiga inhibitor -21, TbPYK inhibitor -25%, LmPK inh 5µM* and LmPK inh confirm 33µM*.
c1ccc(-c2nc(-c3ccccn3)no2)cc1 was read as FBPA Giardia inh -2%, CHX counter -5, Shiga inhibitor -15, Sm TGR inh -1%, TbPYK inhibitor inconclusive, LmPK inh 3.5µM* and LmPK inh confirm 15µM*.
Screening CCOC(=O)Cc1csc(NC(=S)NC(=O)c2ccc([N+](=O)[O-])cc2)n1 returned FBPA Giardia inh inconclusive, CHX counter 2, Shiga inhibitor 4, Sm TGR inh inconclusive, TbPYK inhibitor -3%, LmPK inh 7.1µM* and LmPK inh confirm inconclusive.
Screening Cc1cc(/C=N/NC(N)=S)c(C)n1-c1ccc(Cl)cc1 returned FBPA Giardia inh -10%, CHX counter 15, Shiga inhibitor 14, Sm TGR inh -3%, TbPYK inhibitor -12% and LmPK inh -1%.
`COc1cccc2cc(C(=O)C3=C(O)C(=O)N(CCN(C)C)C3c3ccc(F)cc3)oc12` (stereo not drawn) gave FBPA Giardia inh 2%, CHX counter -1, Shiga inhibitor -6, Sm TGR inh -35%, TbPYK inhibitor 13% and LmPK inh 20%.
COc1ccccc1N1CCN(C(=O)CSc2nc3ccccc3[nH]2)CC1 was read as FBPA Giardia inh -9%, CHX counter -2, Shiga inhibitor -4, Sm TGR inh -9%, TbPYK inhibitor -6% and LmPK inh 1%.
COC(=O)c1ccc(C)c(NC(=O)c2ccc(CN3CCc4ccccc4C3)cc2)c1 was read as FBPA Giardia inh -7%, CHX counter 0, Shiga inhibitor -8, Sm TGR inh 0%, TbPYK inhibitor 1% and LmPK inh 0%.
Cc1ccc2nc(NCc3ccccc3)c3nncn3c2c1 was read as Sm TGR inh -1% and TbPYK inhibitor 1%.
CCN(CC)S(=O)(=O)c1ccc2c(c1)N(CC(=O)N1CCN(c3ccccc3F)CC1)C(=O)CO2 was read as Sm TGR inh -2% and TbPYK inhibitor 3%.
Screening CC(=O)Oc1ccc(-c2nc(-c3cccnc3)no2)cc1 returned FBPA Giardia inh 1%, CHX counter 39*, Shiga inhibitor 41*, Sm TGR inh 2%, TbPYK inhibitor 0%, LmPK inh 5µM* and LmPK inh confirm 5.8µM*.
Cc1ccc(C)c(OC2=NS(=O)(=O)c3ccccc32)c1 was read as FBPA Giardia inh 3%, CHX counter 2, Shiga inhibitor -4, Sm TGR inh -16%, TbPYK inhibitor -19%, LmPK inh 10µM* and LmPK inh confirm inconclusive.
Screening CCOc1ccc(S(=O)(=O)N2CCC(C(=O)NCCc3ccc(S(N)(=O)=O)cc3)CC2)cc1 returned FBPA Giardia inh -4%, CHX counter 0, Shiga inhibitor -13, Sm TGR inh 5%, TbPYK inhibitor 0% and LmPK inh 0%.
CSc1ccc(NS(=O)(=O)c2ccc(-n3cnnn3)cc2)cc1 was read as CHX counter 5, Shiga inhibitor -21, Sm TGR inh -13%, TbPYK inhibitor -4% and LmPK inh -13%.
For CCOc1ccccc1NC(=O)C1CCCN1S(=O)(=O)c1ccc2nc(-c3ccccc3)[nH]c2c1 (stereo not drawn) the results were Sm TGR inh 5% and TbPYK inhibitor -2%.
